# From the supplement of paper PMC12067093, “Discovery and optimisation of a covalent ligand for TRIM25 and its application to targeted protein ubiquitination” (Chemical Science, 2025)
# Targets with the largest changes are over-represented here; the source holds about 21,000 in all.
# Target: CLIC1_O00299_191_LHIVQVVCKK (UniProt O00299)
# Assay: probe-labelled cysteine peptide fold change vs DMSO (competition) (log2 fold change); higher = less target engagement (more negative = stronger competition)
# Details: THP-1, incubation time: 4 h
# 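Note: competitive chemoproteomic profiling in live THP-1 cells with an iodoacetamide desthiobiotin (IA-DTB) probe, comparing probe-labelled peptide intensities in compound-treated cells against DMSO-treated controls.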
structure (smiles),measurement,setting,value
CC1Cc2ccccc2N1C(=O)C1CCCN(C(=O)CCl)C1 (mixture of isomers) [TRIM25 ligand 11 (diastereomer mixture)],probe-labelled cysteine peptide fold change,10 µM,-0.428
same,probe-labelled cysteine peptide fold change,50 µM,-0.575
